Test results: ChEMBL document CHEMBL3988442, “University of Dundee, Small-Polar-MMV Screening Library” (2021)

Experiments:
[1] = biological target: T1, Aspartate--tRNA(Asp/Asn) ligase (Mycobacterium tuberculosis (strain ATCC 25618 / H37Rv)) (UniProt P9WFW3); test: Assay for Asp RNA synthetase-1 from Mycobacterium tuberculosis; format: functional; parameters: scale not given: direction of the effect not stated beside the values; settings: 30 µM; also: in the data most compounds retested in dose-response had high values
T1 sequence (whole entry): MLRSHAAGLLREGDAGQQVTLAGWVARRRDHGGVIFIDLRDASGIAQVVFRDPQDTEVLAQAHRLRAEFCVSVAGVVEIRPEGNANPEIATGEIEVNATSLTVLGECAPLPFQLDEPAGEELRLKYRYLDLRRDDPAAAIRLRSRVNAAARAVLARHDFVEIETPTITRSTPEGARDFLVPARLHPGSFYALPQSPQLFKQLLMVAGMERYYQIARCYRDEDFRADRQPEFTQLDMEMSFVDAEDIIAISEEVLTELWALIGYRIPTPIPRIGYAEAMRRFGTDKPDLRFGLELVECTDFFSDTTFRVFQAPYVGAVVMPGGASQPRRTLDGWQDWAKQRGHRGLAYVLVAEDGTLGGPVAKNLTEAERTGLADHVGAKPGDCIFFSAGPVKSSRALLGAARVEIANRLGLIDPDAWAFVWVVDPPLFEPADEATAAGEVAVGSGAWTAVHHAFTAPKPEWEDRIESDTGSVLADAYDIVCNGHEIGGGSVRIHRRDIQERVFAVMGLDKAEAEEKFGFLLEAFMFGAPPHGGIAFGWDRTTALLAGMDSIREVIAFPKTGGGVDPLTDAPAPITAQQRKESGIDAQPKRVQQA

[2] = biological target: Shiga toxin 2 (Escherichia coli O157:H7) (UniProt P09385+P09386); test: E. coli 0.157:H7 Shiga Toxin SOP - stx2 screening assay; format: functional; parameters: scale not given: direction of the effect not stated beside the values; settings: 30 µM

SMILES | Percent Effect [1] [%] | Percent Effect [2] [%]
CCOC(=O)N1CCN(C(=O)CCn2ccc3c(OC)cccc32)CC1 | 0.389 | -14.3
N#Cc1ccc(OC2CCN(C(=O)c3ccc4c(c3)OCO4)CC2)nc1 | -8.83 | -32.6
CCC(C)N(C)S(=O)(=O)c1ccc(CCNC(C)=O)s1 (stereo not drawn) | 0.0557 | -17
COc1c(C2CCCN2Cc2csc(C(C)C)n2)c(C)nn1C (stereo not drawn) | -1.4 | -10.7
O=C(NCCCN1CCOCC1)c1ccn(-c2ccc3ccccn23)n1 | 3.71 | -18.9
CCOC1CCCN(C(=O)c2sccc2-n2cnnn2)C1 (stereo not drawn) | -4.21 | -8.57
Cc1noc2nc(C3CCN(Cc4cccnc4)CC3)cc(C(F)F)c12 | 1.32 | -52.2
CC(C)(C)c1cnc(CN2CCC[C@H]2CO)o1 | -4.22 | -5.47
CN(C)C(=O)COC[C@]12COC[C@H]1CN(Cc1ccoc1)C2 | -2.38 | -7.04
CNC(=O)COc1ccccc1CNC1CCc2ncnn2C1 (stereo not drawn) | -0.833 | -29.9
CC(c1ccc(F)c(F)c1)N1CCN(Cc2nccn2C)CC1 (stereo not drawn) | -2.85 | -13.2
CN(Cc1cccc(F)c1)C(=O)CN1CCCCC1Cn1cncn1 (stereo not drawn) | 5.47 | -9.64
CCOc1ccccc1-c1noc(CN(C)Cc2cnn(C)c2)n1 | 2.13 | -14
CCCc1n[nH]c(C2CN(CCNS(=O)(=O)CC)CCO2)n1 (stereo not drawn) | 2.63 | -17
Cc1cnc(CN2CCC(N(C)Cc3nnc(C4CC4)n3C)C2)cn1 (stereo not drawn) | 5.06 | 5.3
CCOCCOC(C)C(=O)NCc1cn2cc(Br)ccc2n1 (stereo not drawn) | 1.62 | -14.8
CN1CCN(c2ncnc3c2c(C(=O)NC2CC2)c2ccccn23)CC1 | 5.32 | -14.4
Cc1ccc(C#N)cc1NC(=O)NC1CCCN(c2ncccn2)C1 (stereo not drawn) | 1.97 | -2.85
CC(NC(=O)CCOc1ccccc1Cl)c1nnc2n1CCC2 (stereo not drawn) | -1 | 22.6
